Source: paper PMC7862700, “An all-to-all approach to the identification of sequence-specific readers for epigenetic DNA modifications on cytosine”

How the values were obtained:
Assay in all cases: DAPPL (digital affinity profiling via proximity ligation, sequencing); 10 mM Tris-HCl pH 7.5, 50 mM NaCl, 1 mM DTT, 4% glycerol, room temperature, 30 min; GST-TFs on glutathione beads, 16-mer random dsDNA library, 0.1% formaldehyde crosslink after washing; high values mean tight binding
FLI1 = biological target: T1, FLI1 (Homo sapiens, UniProt Q01543 1-452); settings: protein: recombinant; tags: N-terminal GST; dsDNA, one strand shown
T1 sequence: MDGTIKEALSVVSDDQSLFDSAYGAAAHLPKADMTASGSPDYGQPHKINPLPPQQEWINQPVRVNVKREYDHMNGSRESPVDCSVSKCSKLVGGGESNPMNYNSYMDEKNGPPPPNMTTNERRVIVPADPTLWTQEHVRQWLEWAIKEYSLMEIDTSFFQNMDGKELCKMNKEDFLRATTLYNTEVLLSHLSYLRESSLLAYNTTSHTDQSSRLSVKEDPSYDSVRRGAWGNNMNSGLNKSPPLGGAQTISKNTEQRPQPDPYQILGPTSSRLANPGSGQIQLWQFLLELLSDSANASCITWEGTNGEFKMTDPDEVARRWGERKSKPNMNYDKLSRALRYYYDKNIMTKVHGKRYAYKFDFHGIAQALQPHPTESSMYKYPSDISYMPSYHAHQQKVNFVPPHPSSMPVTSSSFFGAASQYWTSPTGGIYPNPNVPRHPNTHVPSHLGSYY
Outline: (§1)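 Each value of binding signal is a hexamer's read frequency for a factor divided by the same hexamer's frequency in the tag-only sample. Barcoded, bead-captured GST fusions of human transcription factors made in yeast were pooled with that sample and incubated with 200 nmole of a random double-stranded 16-mer DNA library in Tris/NaCl/DTT/glycerol buffer at room temperature for 30 min. Washing, 0.1% formaldehyde crosslinking, proximity ligation, PCR and Illumina NextSeq500 sequencing followed.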

ELK1 = biological target: T2, ELK1 (Homo sapiens, UniProt P19419 1-428); settings: protein: recombinant; tags: N-terminal GST; dsDNA, one strand shown
T2 sequence: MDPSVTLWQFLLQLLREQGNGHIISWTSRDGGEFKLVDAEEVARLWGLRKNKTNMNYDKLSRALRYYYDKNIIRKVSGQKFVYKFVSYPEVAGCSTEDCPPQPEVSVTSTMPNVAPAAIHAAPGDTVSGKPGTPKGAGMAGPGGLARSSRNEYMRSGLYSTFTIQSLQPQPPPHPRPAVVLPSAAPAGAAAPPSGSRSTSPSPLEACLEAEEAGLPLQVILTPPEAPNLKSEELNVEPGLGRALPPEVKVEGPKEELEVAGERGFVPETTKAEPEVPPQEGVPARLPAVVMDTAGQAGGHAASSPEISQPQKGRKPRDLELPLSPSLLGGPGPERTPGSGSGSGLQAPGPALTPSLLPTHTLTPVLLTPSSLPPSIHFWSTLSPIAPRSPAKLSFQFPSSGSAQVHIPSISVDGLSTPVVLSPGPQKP
Outline: as §1

GABPA = biological target: T3, GABPA (Homo sapiens, UniProt Q06546 1-454); settings: protein: recombinant; tags: N-terminal GST; dsDNA, one strand shown
T3 sequence: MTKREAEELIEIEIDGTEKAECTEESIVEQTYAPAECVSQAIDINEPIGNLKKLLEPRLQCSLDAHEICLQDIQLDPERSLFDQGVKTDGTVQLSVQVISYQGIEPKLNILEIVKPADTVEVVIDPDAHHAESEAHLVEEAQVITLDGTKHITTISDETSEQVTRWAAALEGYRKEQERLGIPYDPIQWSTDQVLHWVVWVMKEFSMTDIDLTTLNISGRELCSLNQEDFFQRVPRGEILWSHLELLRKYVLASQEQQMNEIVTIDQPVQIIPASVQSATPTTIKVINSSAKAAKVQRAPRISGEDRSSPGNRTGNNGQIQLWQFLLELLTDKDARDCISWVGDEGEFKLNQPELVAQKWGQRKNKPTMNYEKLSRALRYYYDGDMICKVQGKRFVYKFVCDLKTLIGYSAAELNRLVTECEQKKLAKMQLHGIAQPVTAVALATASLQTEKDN
Outline: as §1

ERG = biological target: T4, ERG (Homo sapiens, UniProt P11308 1-479); settings: protein: recombinant; tags: N-terminal GST; dsDNA, one strand shown
T4 sequence: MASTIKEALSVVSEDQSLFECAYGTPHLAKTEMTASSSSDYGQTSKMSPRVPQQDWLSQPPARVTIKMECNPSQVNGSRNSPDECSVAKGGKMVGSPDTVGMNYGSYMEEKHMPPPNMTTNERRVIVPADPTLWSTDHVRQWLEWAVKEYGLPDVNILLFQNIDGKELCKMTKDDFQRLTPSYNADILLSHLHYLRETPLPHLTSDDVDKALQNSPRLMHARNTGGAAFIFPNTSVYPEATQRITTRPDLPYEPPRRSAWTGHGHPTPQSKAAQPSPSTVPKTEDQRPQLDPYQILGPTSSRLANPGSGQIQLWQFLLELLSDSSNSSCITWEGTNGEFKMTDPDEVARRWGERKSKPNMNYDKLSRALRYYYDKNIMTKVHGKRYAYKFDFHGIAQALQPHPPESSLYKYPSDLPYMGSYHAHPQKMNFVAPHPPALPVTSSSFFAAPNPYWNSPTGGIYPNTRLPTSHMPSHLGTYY
Outline: as §1

ELF1 = ELF1 (Homo sapiens, UniProt P32519 1-619); settings: protein: recombinant; tags: N-terminal GST; dsDNA, one strand shown
Sequence of ELF1 (P32519 whole entry): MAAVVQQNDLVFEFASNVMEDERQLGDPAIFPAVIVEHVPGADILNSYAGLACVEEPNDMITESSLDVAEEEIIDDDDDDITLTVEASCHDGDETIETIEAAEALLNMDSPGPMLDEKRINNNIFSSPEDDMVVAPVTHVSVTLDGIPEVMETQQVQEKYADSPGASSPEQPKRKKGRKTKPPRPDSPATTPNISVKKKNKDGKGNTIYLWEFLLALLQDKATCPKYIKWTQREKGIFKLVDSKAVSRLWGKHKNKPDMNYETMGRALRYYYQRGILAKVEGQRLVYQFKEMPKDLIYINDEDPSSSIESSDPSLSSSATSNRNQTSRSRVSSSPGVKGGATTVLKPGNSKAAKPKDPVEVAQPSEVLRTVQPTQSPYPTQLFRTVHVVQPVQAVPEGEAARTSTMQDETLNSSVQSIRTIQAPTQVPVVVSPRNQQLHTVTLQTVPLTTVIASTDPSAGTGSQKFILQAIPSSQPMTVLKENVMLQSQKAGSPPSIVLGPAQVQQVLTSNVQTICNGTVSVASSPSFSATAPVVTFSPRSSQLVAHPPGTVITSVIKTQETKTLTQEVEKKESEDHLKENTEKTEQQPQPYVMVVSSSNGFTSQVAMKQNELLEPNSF
Outline: as §1

EHF = biological target: T5, EHF (Homo sapiens, UniProt Q9NZC4 1-300); settings: protein: recombinant; tags: N-terminal GST; dsDNA, one strand shown
T5 sequence: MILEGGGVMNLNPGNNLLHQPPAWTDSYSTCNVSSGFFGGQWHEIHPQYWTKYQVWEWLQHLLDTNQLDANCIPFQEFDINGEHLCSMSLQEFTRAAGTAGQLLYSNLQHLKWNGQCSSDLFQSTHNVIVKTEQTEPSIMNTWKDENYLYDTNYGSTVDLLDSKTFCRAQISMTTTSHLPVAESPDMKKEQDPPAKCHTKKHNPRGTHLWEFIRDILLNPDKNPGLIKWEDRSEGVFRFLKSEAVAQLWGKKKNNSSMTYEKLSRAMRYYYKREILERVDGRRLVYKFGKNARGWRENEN
Outline: as §1

SPI1 = SPI1 (Homo sapiens, UniProt P17947 1-270); settings: protein: recombinant; tags: N-terminal GST; dsDNA, one strand shown
Outline: as §1

SPIB = SPIB (Homo sapiens, UniProt Q01892 1-262); settings: protein: recombinant; tags: N-terminal GST; dsDNA, one strand shown
Sequence of SPIB (Q01892 whole entry): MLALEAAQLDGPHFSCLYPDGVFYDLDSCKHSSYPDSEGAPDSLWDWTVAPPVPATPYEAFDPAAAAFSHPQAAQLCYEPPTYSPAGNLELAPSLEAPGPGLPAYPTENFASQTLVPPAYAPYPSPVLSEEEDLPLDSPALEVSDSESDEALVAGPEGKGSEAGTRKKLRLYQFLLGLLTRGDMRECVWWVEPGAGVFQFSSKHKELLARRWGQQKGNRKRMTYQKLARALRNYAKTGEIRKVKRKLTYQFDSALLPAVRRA
Outline: as §1

ELK3 = biological target: T6, ELK3 (Homo sapiens, UniProt P41970 1-407); settings: protein: recombinant; tags: N-terminal GST; dsDNA, one strand shown
T6 sequence: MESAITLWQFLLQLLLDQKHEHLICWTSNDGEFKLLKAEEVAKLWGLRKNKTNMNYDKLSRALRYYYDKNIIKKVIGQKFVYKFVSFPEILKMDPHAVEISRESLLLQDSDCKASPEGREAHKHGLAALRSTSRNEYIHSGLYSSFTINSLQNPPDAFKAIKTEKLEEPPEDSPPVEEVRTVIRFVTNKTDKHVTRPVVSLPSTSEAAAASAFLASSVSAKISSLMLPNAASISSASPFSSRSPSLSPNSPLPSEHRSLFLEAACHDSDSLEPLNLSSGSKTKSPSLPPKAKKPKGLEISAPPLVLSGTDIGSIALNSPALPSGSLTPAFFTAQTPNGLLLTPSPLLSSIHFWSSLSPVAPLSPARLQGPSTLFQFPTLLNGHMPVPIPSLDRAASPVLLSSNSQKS
Outline: as §1

FEV = biological target: T7, FEV (Homo sapiens, UniProt Q99581 1-238); settings: protein: recombinant; tags: N-terminal GST; dsDNA, one strand shown
T7 sequence: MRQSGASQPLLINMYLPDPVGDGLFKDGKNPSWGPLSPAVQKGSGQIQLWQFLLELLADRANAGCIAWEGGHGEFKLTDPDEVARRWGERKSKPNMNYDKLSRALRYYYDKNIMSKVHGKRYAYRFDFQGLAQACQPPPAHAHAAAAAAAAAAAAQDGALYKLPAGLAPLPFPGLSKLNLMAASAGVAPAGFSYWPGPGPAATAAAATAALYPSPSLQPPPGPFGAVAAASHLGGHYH
Outline: as §1

ETV5 = ETV5 (Homo sapiens, UniProt P41161 1-510); settings: protein: recombinant; tags: N-terminal GST; dsDNA, one strand shown
Sequence of ETV5 (P41161 whole entry): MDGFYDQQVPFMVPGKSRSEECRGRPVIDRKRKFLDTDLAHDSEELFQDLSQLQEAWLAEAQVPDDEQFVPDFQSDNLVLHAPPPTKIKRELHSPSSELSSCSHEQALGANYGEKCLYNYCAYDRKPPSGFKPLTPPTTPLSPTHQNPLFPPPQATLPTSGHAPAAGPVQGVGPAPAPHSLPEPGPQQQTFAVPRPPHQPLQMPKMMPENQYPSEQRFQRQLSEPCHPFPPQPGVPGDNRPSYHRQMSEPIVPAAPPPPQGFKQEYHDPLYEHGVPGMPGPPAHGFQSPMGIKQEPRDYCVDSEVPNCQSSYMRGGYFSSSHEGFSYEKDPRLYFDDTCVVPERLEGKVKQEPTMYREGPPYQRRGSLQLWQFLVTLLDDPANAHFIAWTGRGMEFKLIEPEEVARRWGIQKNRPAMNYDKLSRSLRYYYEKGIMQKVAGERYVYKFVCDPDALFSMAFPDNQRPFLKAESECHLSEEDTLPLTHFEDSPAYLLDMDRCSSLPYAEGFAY
Outline: as §1

HSF1 = HSF1 (Homo sapiens, UniProt Q00613 1-529); settings: protein: recombinant; tags: N-terminal GST; chain copies: 3; dsDNA, one strand shown
Sequence of HSF1 (Q00613 whole entry): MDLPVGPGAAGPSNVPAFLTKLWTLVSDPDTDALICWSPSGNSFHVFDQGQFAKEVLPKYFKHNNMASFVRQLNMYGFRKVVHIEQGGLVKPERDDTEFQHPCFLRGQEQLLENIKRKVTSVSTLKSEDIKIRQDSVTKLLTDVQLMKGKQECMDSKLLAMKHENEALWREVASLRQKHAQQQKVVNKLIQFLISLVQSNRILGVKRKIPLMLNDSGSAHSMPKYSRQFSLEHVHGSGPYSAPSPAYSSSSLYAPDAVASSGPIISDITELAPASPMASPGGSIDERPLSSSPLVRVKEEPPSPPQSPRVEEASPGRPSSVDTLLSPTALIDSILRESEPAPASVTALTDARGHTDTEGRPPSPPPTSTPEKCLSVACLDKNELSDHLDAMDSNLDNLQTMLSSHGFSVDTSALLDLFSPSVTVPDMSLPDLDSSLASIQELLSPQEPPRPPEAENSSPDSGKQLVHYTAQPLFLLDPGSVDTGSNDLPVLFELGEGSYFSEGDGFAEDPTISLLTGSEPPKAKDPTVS
Outline: as §1

SPIC = biological target: T8, SPIC (Homo sapiens, UniProt Q8N5J4 1-248); settings: protein: recombinant; tags: N-terminal GST; dsDNA, one strand shown
T8 sequence: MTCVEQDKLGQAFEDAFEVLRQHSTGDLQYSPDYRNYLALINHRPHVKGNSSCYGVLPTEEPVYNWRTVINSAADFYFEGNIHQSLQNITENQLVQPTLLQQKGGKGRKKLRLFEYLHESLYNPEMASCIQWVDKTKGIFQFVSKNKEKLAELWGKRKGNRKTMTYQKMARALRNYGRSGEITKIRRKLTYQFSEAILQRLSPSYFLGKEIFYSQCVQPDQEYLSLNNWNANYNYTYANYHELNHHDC
Outline: as §1

ELF4 = ELF4 (Homo sapiens, UniProt Q99607 1-663); settings: protein: recombinant; tags: N-terminal GST; dsDNA, one strand shown
Sequence of ELF4 (Q99607 whole entry): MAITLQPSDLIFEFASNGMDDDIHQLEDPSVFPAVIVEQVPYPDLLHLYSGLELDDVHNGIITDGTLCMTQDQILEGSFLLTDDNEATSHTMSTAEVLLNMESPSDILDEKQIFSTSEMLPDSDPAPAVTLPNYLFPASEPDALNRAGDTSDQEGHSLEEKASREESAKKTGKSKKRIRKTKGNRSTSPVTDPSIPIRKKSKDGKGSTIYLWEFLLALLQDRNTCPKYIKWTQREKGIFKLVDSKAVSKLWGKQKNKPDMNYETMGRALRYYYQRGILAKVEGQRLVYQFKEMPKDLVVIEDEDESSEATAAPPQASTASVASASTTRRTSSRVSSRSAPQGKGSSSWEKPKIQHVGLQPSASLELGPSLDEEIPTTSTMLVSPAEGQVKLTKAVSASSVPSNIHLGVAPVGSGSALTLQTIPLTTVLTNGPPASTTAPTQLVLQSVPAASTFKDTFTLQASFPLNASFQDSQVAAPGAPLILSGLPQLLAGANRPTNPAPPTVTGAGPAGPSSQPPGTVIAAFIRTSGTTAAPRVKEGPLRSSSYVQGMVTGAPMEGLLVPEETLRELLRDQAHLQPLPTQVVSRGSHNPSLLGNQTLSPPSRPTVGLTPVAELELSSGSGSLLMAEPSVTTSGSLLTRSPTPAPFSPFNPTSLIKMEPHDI
Outline: as §1

ELK4 = biological target: T9, ELK4 (Homo sapiens, UniProt P28324-2 1-405); settings: protein: recombinant; tags: N-terminal GST; dsDNA, one strand shown
T9 sequence: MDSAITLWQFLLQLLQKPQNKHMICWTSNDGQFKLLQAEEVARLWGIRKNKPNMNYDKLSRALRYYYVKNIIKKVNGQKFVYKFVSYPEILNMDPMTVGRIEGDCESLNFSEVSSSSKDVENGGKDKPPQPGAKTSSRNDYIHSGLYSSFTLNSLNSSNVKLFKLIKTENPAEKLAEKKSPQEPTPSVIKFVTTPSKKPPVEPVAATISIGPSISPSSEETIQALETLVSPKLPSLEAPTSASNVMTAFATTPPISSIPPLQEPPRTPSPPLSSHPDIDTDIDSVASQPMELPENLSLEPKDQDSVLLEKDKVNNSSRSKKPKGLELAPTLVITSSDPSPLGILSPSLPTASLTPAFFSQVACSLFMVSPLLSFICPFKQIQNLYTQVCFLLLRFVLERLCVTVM
Outline: as §1

ETV2 = biological target: T10, ETV2 (Homo sapiens, UniProt O00321 1-342); settings: protein: recombinant; tags: N-terminal GST; dsDNA, one strand shown
T10 sequence: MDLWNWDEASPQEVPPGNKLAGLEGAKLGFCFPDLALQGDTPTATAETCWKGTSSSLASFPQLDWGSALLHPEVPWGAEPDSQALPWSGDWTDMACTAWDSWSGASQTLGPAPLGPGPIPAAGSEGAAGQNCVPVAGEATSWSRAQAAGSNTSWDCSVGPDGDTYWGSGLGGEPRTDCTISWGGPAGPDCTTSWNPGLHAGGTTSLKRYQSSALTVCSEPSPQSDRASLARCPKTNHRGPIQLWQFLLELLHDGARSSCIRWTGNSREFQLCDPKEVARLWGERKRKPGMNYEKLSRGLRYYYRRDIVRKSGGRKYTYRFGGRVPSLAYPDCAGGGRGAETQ
Outline: as §1

ELF3 = biological target: T11, ELF3 (Homo sapiens, UniProt P78545 1-371); settings: protein: recombinant; tags: N-terminal GST; dsDNA, one strand shown
T11 sequence: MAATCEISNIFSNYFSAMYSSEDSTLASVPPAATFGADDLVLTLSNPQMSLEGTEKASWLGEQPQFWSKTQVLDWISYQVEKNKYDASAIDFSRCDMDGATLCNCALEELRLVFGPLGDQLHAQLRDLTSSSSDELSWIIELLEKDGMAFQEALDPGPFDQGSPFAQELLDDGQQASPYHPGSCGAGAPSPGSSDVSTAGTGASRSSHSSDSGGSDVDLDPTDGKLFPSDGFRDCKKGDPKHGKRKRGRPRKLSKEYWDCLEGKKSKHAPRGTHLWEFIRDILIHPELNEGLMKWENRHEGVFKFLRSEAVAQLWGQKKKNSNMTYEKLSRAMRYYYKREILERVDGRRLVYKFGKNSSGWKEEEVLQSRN
Outline: as §1

CRX = CRX (Homo sapiens, UniProt O43186 1-299); settings: protein: recombinant; tags: N-terminal GST; dsDNA, one strand shown
Sequence of CRX (O43186 whole entry): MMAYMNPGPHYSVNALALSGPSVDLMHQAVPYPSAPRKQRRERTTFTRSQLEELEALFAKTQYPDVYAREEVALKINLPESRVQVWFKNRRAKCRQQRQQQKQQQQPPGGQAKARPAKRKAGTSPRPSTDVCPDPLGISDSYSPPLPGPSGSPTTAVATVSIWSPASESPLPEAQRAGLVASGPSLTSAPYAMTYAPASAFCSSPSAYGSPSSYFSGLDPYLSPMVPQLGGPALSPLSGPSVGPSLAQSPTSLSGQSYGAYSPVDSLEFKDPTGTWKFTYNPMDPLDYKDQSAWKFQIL
Outline: as §1

ETV1 = ETV1 (Homo sapiens, UniProt P50549 1-477); settings: protein: recombinant; tags: N-terminal GST; dsDNA, one strand shown
Sequence of ETV1 (P50549 whole entry): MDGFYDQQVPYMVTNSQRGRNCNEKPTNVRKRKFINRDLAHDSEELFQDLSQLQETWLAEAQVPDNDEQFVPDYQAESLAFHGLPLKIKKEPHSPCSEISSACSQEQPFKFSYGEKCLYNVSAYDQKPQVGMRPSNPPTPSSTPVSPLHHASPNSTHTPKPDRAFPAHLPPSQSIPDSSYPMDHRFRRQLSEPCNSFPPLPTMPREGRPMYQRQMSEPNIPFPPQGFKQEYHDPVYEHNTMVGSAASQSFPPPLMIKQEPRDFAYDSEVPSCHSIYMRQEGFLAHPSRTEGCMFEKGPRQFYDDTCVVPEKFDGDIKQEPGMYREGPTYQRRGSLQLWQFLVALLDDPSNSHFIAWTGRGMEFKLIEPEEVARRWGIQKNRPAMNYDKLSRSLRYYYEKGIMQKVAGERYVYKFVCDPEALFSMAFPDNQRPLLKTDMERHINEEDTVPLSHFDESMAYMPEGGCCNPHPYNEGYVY
Outline: as §1

AACTTA
binding signal (FLI1): 1.28 fold enrichment (6-mer frequency, TF over GST control) | binding signal (ELK1): 1.24 fold enrichment (6-mer frequency, TF over GST control) | binding signal (GABPA): 1.32 fold enrichment (6-mer frequency, TF over GST control) | binding signal (ERG): 1.18 fold enrichment (6-mer frequency, TF over GST control) | binding signal (ELF1): 1.27 fold enrichment (6-mer frequency, TF over GST control) | binding signal (EHF): 1.34 fold enrichment (6-mer frequency, TF over GST control) | binding signal (SPI1): 1.23 fold enrichment (6-mer frequency, TF over GST control) | binding signal (SPIB): 1.23 fold enrichment (6-mer frequency, TF over GST control) | binding signal (ELK3): 1.26 fold enrichment (6-mer frequency, TF over GST control) | binding signal (FEV): 1.2 fold enrichment (6-mer frequency, TF over GST control) | binding signal (ETV5): 1.23 fold enrichment (6-mer frequency, TF over GST control) | binding signal (HSF1): 1.41 fold enrichment (6-mer frequency, TF over GST control) | binding signal (SPIC): 1.27 fold enrichment (6-mer frequency, TF over GST control) | binding signal (ELF4): 1.19 fold enrichment (6-mer frequency, TF over GST control) | binding signal (ELK4): 1.22 fold enrichment (6-mer frequency, TF over GST control) | binding signal (ETV2): 1.08 fold enrichment (6-mer frequency, TF over GST control) | binding signal (ELF3): 1.12 fold enrichment (6-mer frequency, TF over GST control) | binding signal (CRX): 1.72 fold enrichment (6-mer frequency, TF over GST control) | binding signal (ETV1): 1.22 fold enrichment (6-mer frequency, TF over GST control)
